The record followed here is PubChem BioAssay (EPA / NIEHS).

Calls of active or inactive are those of the source. How the source made its calls: active means hit-call score of the fitted dose curve at least 0.9, where 1 is the maximum; inactive means score below 0.9.

What all share (conditions): mRNA level, 48 h; actives raise or lower the signal
Read-out in one experiment: Caspase-3 (Homo sapiens) (UniProt P42574)
As to the kind of experiment: LTEA_HepaRG_CASP3: Life Technologies and Expression Analysis (LTEA) Assay for cysteine-aspartic acid protease (CASP3) using HepaRG (AID 2283477). Summed up:
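Expression of CASP3 was quantified by TaqMan qRT-PCR against three housekeeping genes (ACTB, GAPDH, POLR2A), bidirectionally versus 0.5% DMSO. HepaRG cultures received compounds in duplicate, top 100 uM with half-log steps, for 48 h in serum-free induction medium.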

Read-out in experiment [1]: Cytochrome P450 (CYP24A1), CYP24A1 (gene 1591)
As to the kind of experiment: LTEA_HepaRG_CYP24A1: Life Technologies and Expression Analysis (LTEA) Assay for Cytochrome P450 (CYP24A1) using HepaRG (AID 2283478). Summed up: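 mRNA of CYP24A1 quantified by TaqMan qRT-PCR (ACTB/GAPDH/POLR2A normalization) after 48 h chemical exposure of HepaRG cells, top concentration 100 uM, half-log steps, 0.5% DMSO vehicle, duplicates. Curves fitted bidirectionally against DMSO baseline.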

Read-out in experiment [2]: Cytochrome P450 (CYP2B6), CYP2B6 (gene 1555)
As to the kind of experiment: LTEA_HepaRG_CYP2B6: Life Technologies and Expression Analysis (LTEA) Assay for Cytochrome P450 (CYP2B6) using HepaRG (AID 2283481). The essentials:
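CYP2B6 transcript level quantified by qRT-PCR against three housekeeping genes, fitted bidirectionally relative to DMSO. HepaRG cultures received chemicals for 48 h, 8-point half-log series from 100 uM in 0.5% DMSO, duplicate wells, serum-free induction medium.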

Read-out in experiment [3]: Cytochrome P450 2C19 (Homo sapiens) (UniProt P33261)
As to the kind of experiment: LTEA_HepaRG_CYP2C19: Life Technologies and Expression Analysis (LTEA) Assay for CYP2C19 using HepaRG (AID 2283482). Summed up: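 CYP2C19 transcript levels by qRT-PCR, normalized to three housekeeping genes, in HepaRG cells after 48 h chemical exposure. Eight-point half-log series topping at 100 uM, 0.5% DMSO vehicle. Increases and decreases both fitted against DMSO.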

Read-out in the next experiment: CYP2C8 (gene 1558)
As to the kind of experiment: LTEA_HepaRG_CYP2C8: Life Technologies and Expression Analysis (LTEA) Assay for CYP2C8 using HepaRG (AID 2283483). Summed up:
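Differentiated human HepaRG cells were exposed for 48 h in serum-free induction medium to eight half-log concentrations up to 100 uM in 0.5% DMSO, in duplicate. CYP2C8 mRNA was measured by TaqMan qRT-PCR, normalized to ACTB, GAPDH and POLR2A, and fitted bidirectionally against DMSO.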

Read-out in a further experiment: CYP2C9 (gene 1559)
As to the kind of experiment: LTEA_HepaRG_CYP2C9: Life Technologies and Expression Analysis (LTEA) Assay for CYP2C9 using HepaRG (AID 2283484). Summed up: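 Differentiated human HepaRG cells were exposed 48 h in serum-free induction medium to eight half-log concentrations up to 100 uM in 0.5% DMSO. CYP2C9 mRNA was measured by qRT-PCR, normalized to ACTB, GAPDH and POLR2A, and fitted bidirectionally against DMSO.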

Read-out in another experiment: CYP2E1 (gene 1571)
As to the kind of experiment: LTEA_HepaRG_CYP2E1: Life Technologies and Expression Analysis (LTEA) Assay for CYP2E1 using HepaRG (AID 2283485). The essentials:
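Differentiated HepaRG cells were treated in duplicate for 48 h with chemicals in 0.5% DMSO, from 100 uM downward in half-log dilutions. RNA was then analysed by qRT-PCR for CYP2E1 induction or loss.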

Read-out in a further experiment: CYP4A11 (gene 1579)
As to the kind of experiment: LTEA_HepaRG_CYP4A11: Life Technologies and Expression Analysis (LTEA) Assay for CYP4A11 using HepaRG (AID 2283486). Summed up:
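Readout is CYP4A11 transcript level by qRT-PCR, normalized to three housekeeping genes and fitted bidirectionally against 0.5% DMSO. Human HepaRG cells were treated 48 h, in duplicate, with an 8-point half-log series topping at 100 uM.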

Read-out in experiment [4]: Cytochrome P450 3A4 (Homo sapiens) (UniProt P08684)
As to the kind of experiment: LTEA_HepaRG_CYP3A4: Life Technologies and Expression Analysis (LTEA) Assay for CYP3A4 using HepaRG (AID 2283487). Summed up:
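CYP3A4 transcript measured by TaqMan qRT-PCR and normalized to three housekeeping genes after 48 h chemical exposure of human HepaRG cells. Top concentration 100 uM, half-log steps, 0.5% DMSO vehicle; gain or loss fitted against DMSO baseline.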

Read-out in experiment [5]: DNA damage-inducible transcript 3 (DDIT3), DDIT3 (gene 1649)
As to the kind of experiment: LTEA_HepaRG_DDIT3: Life Technologies and Expression Analysis (LTEA) Assay for DNA damage-inducible transcript 3 (DDIT3) using HepaRG (AID 2283488). The essentials:
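Changes in DDIT3 transcript, in either direction relative to 0.5% DMSO vehicle, were quantified by TaqMan qRT-PCR after 48 h chemical exposure of HepaRG cells at 8 concentrations, maximum 100 uM.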

What is called AC50 is the midpoint of the concentration-response curve, whichever way the signal moves.

Sequence of Cytochrome P450 3A4 (Homo sapiens) (P08684 whole entry, looked up): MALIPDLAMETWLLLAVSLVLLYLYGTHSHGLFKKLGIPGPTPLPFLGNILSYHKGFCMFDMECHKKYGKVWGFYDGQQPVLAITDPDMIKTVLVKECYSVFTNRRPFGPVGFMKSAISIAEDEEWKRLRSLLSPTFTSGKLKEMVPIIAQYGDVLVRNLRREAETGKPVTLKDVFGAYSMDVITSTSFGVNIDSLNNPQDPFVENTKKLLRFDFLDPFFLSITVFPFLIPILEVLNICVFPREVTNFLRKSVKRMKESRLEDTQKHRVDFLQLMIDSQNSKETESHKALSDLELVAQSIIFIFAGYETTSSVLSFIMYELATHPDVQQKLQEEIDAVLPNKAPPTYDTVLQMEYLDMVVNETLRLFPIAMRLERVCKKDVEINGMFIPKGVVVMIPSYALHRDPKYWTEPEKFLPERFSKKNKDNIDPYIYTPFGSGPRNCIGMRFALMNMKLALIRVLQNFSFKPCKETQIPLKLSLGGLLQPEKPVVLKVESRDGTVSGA
Sequence of Cytochrome P450 2C19 (Homo sapiens) (P33261 whole entry, looked up): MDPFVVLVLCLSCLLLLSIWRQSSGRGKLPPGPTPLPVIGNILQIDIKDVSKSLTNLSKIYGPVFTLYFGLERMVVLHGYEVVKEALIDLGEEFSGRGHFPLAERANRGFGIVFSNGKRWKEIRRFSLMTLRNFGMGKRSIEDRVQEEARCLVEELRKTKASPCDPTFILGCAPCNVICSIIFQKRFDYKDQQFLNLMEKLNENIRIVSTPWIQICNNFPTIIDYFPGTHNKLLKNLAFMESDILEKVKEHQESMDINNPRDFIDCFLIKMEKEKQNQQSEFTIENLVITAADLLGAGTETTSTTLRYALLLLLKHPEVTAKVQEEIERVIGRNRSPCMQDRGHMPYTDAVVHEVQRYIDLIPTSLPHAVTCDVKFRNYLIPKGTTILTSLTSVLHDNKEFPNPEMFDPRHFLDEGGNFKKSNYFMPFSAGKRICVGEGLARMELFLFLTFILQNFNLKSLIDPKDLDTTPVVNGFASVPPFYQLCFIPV
Sequence of Caspase-3 (Homo sapiens) (P42574 whole entry, looked up): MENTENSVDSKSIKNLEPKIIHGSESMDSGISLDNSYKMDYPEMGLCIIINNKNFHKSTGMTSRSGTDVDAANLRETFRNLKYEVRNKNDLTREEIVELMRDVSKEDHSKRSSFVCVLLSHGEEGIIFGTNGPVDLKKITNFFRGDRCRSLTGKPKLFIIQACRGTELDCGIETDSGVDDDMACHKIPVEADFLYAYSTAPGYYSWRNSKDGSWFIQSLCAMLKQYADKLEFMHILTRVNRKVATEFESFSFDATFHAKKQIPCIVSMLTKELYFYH

Consider `CC(=O)[O][Hg][c]1ccccc1`, for which the AC50 in the experiment with Caspase-3 (Homo sapiens) is 23.1 µM (active); in [2] it was 6.12 µM (active); in experiment [3] it was 5 µM (active); in the experiment with CYP2C8 (gene 1558), 5 µM (active); in the experiment with CYP2C9 (gene 1559), 0.862 µM (active); with CYP2E1 (gene 1571), 13.2 µM (active). In addition, the AC50 in experiment [4] is 3.76 µM (active). In addition, the compound was classed as inactive (in experiment [1]; with CYP4A11 (gene 1579); in [5]).
With `O=c1[nH]c(=O)[nH]c(=O)[nH]1`, the compound was called inactive (in the experiment with Caspase-3 (Homo sapiens); in [1]; in experiment [2]; in experiment [3]; with CYP2C8 (gene 1558); with CYP2C9 (gene 1559)). Besides, the call (with CYP2E1 (gene 1571); with CYP4A11 (gene 1579); in experiment [4]; in experiment [5]) was inactive.
On to `ClCC(Cl)CCl`, for which the call (in the experiment with Caspase-3 (Homo sapiens); in experiment [1]; in [3]; in the experiment with CYP2C8 (gene 1558); in the experiment with CYP2C9 (gene 1559); with CYP2E1 (gene 1571)) was inactive. Also, the call (with CYP4A11 (gene 1579); in [4]; in experiment [5]) was inactive. Also, the AC50 in [2] is 17.7 µM (active).
For `O=[N+]([O-])c1ccc(O)c([N+](=O)[O-])c1`, the concentration at half-maximal activity (AC50) in the experiment with Caspase-3 (Homo sapiens) was 7 µM (active); in experiment [2], 16 µM (active); in experiment [3] it was 19.5 µM (active); with CYP2C8 (gene 1558), 40.1 µM (active); with CYP2C9 (gene 1559), 21.8 µM (active); with CYP2E1 (gene 1571), 20.5 µM (active). Also, the figures for the AC50 (with CYP4A11 (gene 1579); in experiment [4]; in [5]) were 31.5 µM (active), 22.2 µM (active) and 89.7 µM (active), respectively. For the same compound, the call in experiment [1] was inactive.
As to `CCC(C)(C)c1ccc(O)c(C(C)(C)CC)c1`, the compound was classed as inactive (with Caspase-3 (Homo sapiens); in [1]; in experiment [2]; in experiment [3]; with CYP2C8 (gene 1558); with CYP2C9 (gene 1559)). For the same compound, the compound was classed as inactive (with CYP2E1 (gene 1571); with CYP4A11 (gene 1579); in experiment [4]; in experiment [5]).
Consider `ClC1(Cl)C2(Cl)C3(Cl)C4(Cl)C(Cl)(Cl)C5(Cl)C3(Cl)C1(Cl)C5(Cl)C24Cl` (centres undefined), for which the result (with Caspase-3 (Homo sapiens); in experiment [1]; with CYP2C8 (gene 1558); in the experiment with CYP2C9 (gene 1559); in experiment [5]) was inactive. The AC50 in experiment [2] is 0.73 µM (active); in experiment [3], 3.41 µM (active); in the experiment with CYP2E1 (gene 1571), 4.06 µM (active); with CYP4A11 (gene 1579), 20 µM (active); in [4], 4.01 µM (active).
Take `NC(=O)O`: the compound was called inactive (with Caspase-3 (Homo sapiens); in experiment [1]; in experiment [2]; in experiment [3]; with CYP2C8 (gene 1558); with CYP2C9 (gene 1559)). Also, the result (with CYP2E1 (gene 1571); in the experiment with CYP4A11 (gene 1579); in experiment [4]; in experiment [5]) was inactive.
As to `C[C@]12CCC(=O)C[C@@H]1CC[C@@H]1[C@@H]2CC[C@]2(C)[C@@H](O)CC[C@@H]12`, the outcome (in the experiment with Caspase-3 (Homo sapiens); in experiment [1]; in [2]; in the experiment with CYP2C8 (gene 1558); with CYP2C9 (gene 1559); in experiment [4]) was inactive. The outcome in [5] was inactive. Further, the AC50 in experiment [3] was 23.6 µM (active); with CYP2E1 (gene 1571), 50 µM (active); with CYP4A11 (gene 1579), 23.9 µM (active).
Consider `CC(C)(C)CC(C)(C)c1ccc(O)cc1`, for which the call (with Caspase-3 (Homo sapiens); in experiment [1]; in experiment [3]; in the experiment with CYP2C8 (gene 1558); with CYP2C9 (gene 1559); in experiment [4]) was inactive. In addition, the compound was classed as inactive in [5]. Also, the results for the AC50 (in experiment [2]; in the experiment with CYP2E1 (gene 1571); in the experiment with CYP4A11 (gene 1579)) were 3.33 µM (active), 26.5 µM (active) and 72.3 µM (active), respectively.
As to `O=C(O)C(F)(F)C(F)(F)C(F)(F)C(F)(F)C(F)(F)C(F)(F)C(F)(F)C(F)(F)C(F)(F)C(F)(F)F`, the compound was called inactive (with Caspase-3 (Homo sapiens); in [1]; in experiment [3]; in the experiment with CYP2C8 (gene 1558); in experiment [4]; in experiment [5]). The concentration at half-maximal activity (AC50) in experiment [2] was 47.8 µM (active); in the experiment with CYP2C9 (gene 1559) it was 47.8 µM (active); with CYP2E1 (gene 1571), 57 µM (active); with CYP4A11 (gene 1579), 21.5 µM (active).
On to `CCOP(=S)(OCC)SCSP(=S)(OCC)OCC`, for which the AC50 in the experiment with Caspase-3 (Homo sapiens) is 0.095 µM (active); in experiment [2], 13 µM (active); in experiment [3] it was 26.1 µM (active); with CYP2C8 (gene 1558), 0.121 µM (active); in the experiment with CYP2E1 (gene 1571) it was 19.2 µM (active); in experiment [4], 12.5 µM (active). For the same compound, the outcome (in the experiment with CYP2C9 (gene 1559); with CYP4A11 (gene 1579); in experiment [5]) was inactive.
Turning to `CN(C)N=O`, the outcome (in the experiment with Caspase-3 (Homo sapiens); in experiment [1]; in [2]; in experiment [3]; in the experiment with CYP2C8 (gene 1558); with CYP2C9 (gene 1559)) was inactive. The outcome (in the experiment with CYP2E1 (gene 1571); with CYP4A11 (gene 1579); in experiment [4]; in experiment [5]) was inactive.
For the compound `CC(C)(c1ccccc1)c1ccc(O)c(C(C)(C)c2ccccc2)c1`, the call (with Caspase-3 (Homo sapiens); in experiment [1]; in [5]) was inactive. Moreover, the AC50 in [2] was 11.9 µM (active); in experiment [3], 83.2 µM (active); with CYP2C8 (gene 1558) it was 85 µM (active); in the experiment with CYP2C9 (gene 1559), 85.4 µM (active); in the experiment with CYP2E1 (gene 1571) it was 62.4 µM (active); in the experiment with CYP4A11 (gene 1579), 73.4 µM (active). Also, the AC50 in experiment [4] is 12.3 µM (active).
As to `O=C(Nc1ccc2[nH]ccc2c1)c1cc2cc(F)ccc2n1Cc1cccc(F)c1`, the outcome (with Caspase-3 (Homo sapiens); in experiment [1]) was inactive. Further, the AC50 in experiment [2] was 35.1 µM (active); in experiment [3], 73.6 µM (active); with CYP2C8 (gene 1558), 27 µM (active); with CYP2C9 (gene 1559), 35.7 µM (active); in the experiment with CYP2E1 (gene 1571), 21.9 µM (active); in the experiment with CYP4A11 (gene 1579), 16.6 µM (active). In addition, the AC50 is 83.5 µM (active) in experiment [4] and 18 µM (active) in [5].
As to `C=CC(=O)OCCCCCC(C)C`, the compound was classed as inactive (in the experiment with Caspase-3 (Homo sapiens); in [1]; in experiment [2]; in experiment [3]; with CYP2C8 (gene 1558); with CYP2C9 (gene 1559)). The compound was called inactive (in the experiment with CYP2E1 (gene 1571); with CYP4A11 (gene 1579); in experiment [4]; in experiment [5]).
